The values that follow come from the OligoGym collection.
Further: reference of the scale not given here.

For the first assay, the target named is ERICH1. The assay can be described thus: pooled miR-30 sensor sort-seq; sequence = guide strand. Conditions: shRNA.
Turning to TTTATTTTTGCTTATTGTGGTG, the sensor-assay potency score (higher = more potent) is -0.386. Still for that read-out and setting: then TTTCATTGGTAATTGTATCATC, with -0.447; and AATTGTATCATCTTCCTCGCTG, with 0.524. Same read-out and setting: then TATTGTGGTGCCATCTGTGTGC, with 0.019. On to TTATTTTTGCTTATTGTGGTGC, for which the sensor-assay potency score (higher = more potent) stood at 0.19. Turning to TTCTTTGATTTATGCTTCCTAA, the sensor-assay potency score (higher = more potent) is -1.05. The same measure, in the same setting: then TATACATTTAACTTAACAGAAT, with -1.58; and TCTCTCAGTATCTTGCAGGAGC, with -0.55.

A further assay concerns the target ERMAP. The description is as above. Conditions: shRNA.
TAGTTCTGAACAAATGACTAGA registered a sensor-assay potency score (higher = more potent) of -0.0154. Same read-out and setting: then TTTCTTGACAGCTTTATGGAGT, with 0.273; and TTCAACTTCAGTTCACTCCGGA, with 0.912.

Take TTACACATCTTTGGTCCTCAGA: the sensor-assay potency score (higher = more potent) was -0.674. Same read-out and setting: for TTTGCTCTTCTTTGCTTCCAGA the value was -0.875.

For the sequence TCAGACATCGGTAAGACCCTTG, the sensor-assay potency score (higher = more potent) is 0.421. Still for that read-out and setting: for TAGTAAAGAAGAGTTCACCTTG the value was 0.291. The same measure, in the same setting: for TTGTAGAAAGAGATGACTCCTG the value was 0.279; for TTTACTCAGATTTCCAACTTGG, 0.208.

The sequence TTTTGCTCTTCTTTGCTTCCAG returned a sensor-assay potency score (higher = more potent) of 0.153. As to TCTCTCACTAGCACCGTCCTCC, the sensor-assay potency score (higher = more potent) turned out to be 0.0369. Same read-out and setting: for TATTGCAGTACAATGGTCTTGT the value was 0.896.

A further assay has as its target ESPNL. The assay is described as above. The note with it: shRNA.
TGCCACAACAGAACAGTCCCGC registered a sensor-assay potency score (higher = more potent) of 0.291. In turn, TTACATCTTCTTGAGTGTCCGT displayed a sensor-assay potency score (higher = more potent) of 0.428.

In the case of TGAGTCTGTGAGTACCTCCAGG, the sensor-assay potency score (higher = more potent) was -0.966. On the same count and under the same terms, then TCCTCTTCTTCCATCCTCCAGG, with -1.74; and TTTTACATCTTCTTGAGTGTCC, with 0.799. The sequence TGCACCAAGAACTTGACGCAGT returned a sensor-assay potency score (higher = more potent) of -1.02.

In turn, TACATCTTCTTGAGTGTCCGTC yielded a sensor-assay potency score (higher = more potent) of 0.148. As for TTATTTAGCAAACACATGTTCA, the sensor-assay potency score (higher = more potent) is -0.54.

TCGGTGAATGTGACCAGCCAGA registered a sensor-assay potency score (higher = more potent) of -1.22. In turn, TAGCAAACACATGTTCAGCTTC gave a sensor-assay potency score (higher = more potent) of 0.322.

In the case of TTCAGCAGCAGGGACAGGCTGC, the sensor-assay potency score (higher = more potent) was -0.751. The same measure, in the same setting: then TTTATTTAGCAAACACATGTTC, with -0.167.

For a further assay, the target named is ESR2. The assay is described as above. The note with it: shRNA.
For TTTAACTCTCGAAACCTTGAAG, the sensor-assay potency score (higher = more potent) was -0.511. Same read-out and setting: for TTGAGCGCCACATCAGCCCCAT the value was -0.177; for TAGCTGGACAAATATAATCATT, -1.44. On to ATCATGTGTACCAACTCCTTGT, for which the sensor-assay potency score (higher = more potent) is -0.273. Same read-out and setting: for TAATCGCTGCAGACAGCGCAGA the value was -1.17; for TAATTCATCACAGCAGGGCTAT, -0.611. As for TTTTTATCGATTGTACACTGAT, the sensor-assay potency score (higher = more potent) is -0.36. Same read-out and setting: then ATCATTAACACCTCCATCCAAC, with -1.05.
